Among the data in PubChem BioAssay (NCI) are growth values, retold here.

About 83,000 compounds went through this panel and 20% of them were active in at least one assay; those are over-represented in the sample as a whole.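 Treatment: one concentration, 48 hours, 96-well format. Scoring: percent growth, with anything below 10 considered active.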 Unmarked numbers belong to inactive results. The source made the active and inactive calls.

Some test systems named below: SR leukemia; RPMI-8226 leukemia; OVCAR-8 ovarian; OVCAR-5 ovarian; OVCAR-4 ovarian; SK-OV-3 ovarian; IGROV1 ovarian; OVCAR-3 ovarian; HS 578T breast; NCI/ADR-RES ovarian; BT-549 breast; MDA-MB-435 melanoma; SW-620 colon; MCF7 breast; HCT-116 colon; HCC-2998 colon; KM12 colon; T-47D breast.
Assay in all cases: NCI-60 one-dose screen, 48 h (100 = growth as untreated, 0 = no growth, -100 = all killed)
Holding throughout (conditions): 10 µM unless noted

On to `O=c1c2cccc3c(N4CCOCC4)ccc(c32)c2nc3ccccc3n12`, for which the growth was 83.7% in the test on SR leukemia; 81.7% in the test on RPMI-8226 leukemia; 93.8% in the test on OVCAR-8 ovarian; 99.2% in the test with OVCAR-5 ovarian; 69.9% in the test with OVCAR-4 ovarian; 91.4% in the test with SK-OV-3 ovarian. Moreover, the growth was 58.3% in the test with IGROV1 ovarian; 100% in the test with OVCAR-3 ovarian; 40.2% with HS 578T breast; 93.9% in the test with NCI/ADR-RES ovarian; 93.8% in the test on BT-549 breast; 104% with MDA-MB-435 melanoma. Further, the growth with SW-620 colon was 103%; in the test with MCF7 breast, 24%; in the test on HCT-116 colon, 87%; in the test on HCC-2998 colon, 73.2%; in the test with KM12 colon it was 78.1%.
As for `CC(=O)O[C@H]1C[C@@]2(C)[C@@H](C[C@@H](O)[C@H]3[C@@]4(C)CC[C@H](N5CCCC5)[C@@H](C)[C@@H]4CC[C@@]32C)/C1=C(\CCC=C(C)C)C(=O)O`, the growth in the test with SR leukemia is 24%; in the test with RPMI-8226 leukemia, 88.1%; in the test on OVCAR-8 ovarian it was 102%; in the test with OVCAR-5 ovarian it was 102%; in the test with OVCAR-4 ovarian, 101%; in the test on SK-OV-3 ovarian, 100%. For the same compound, the growth with IGROV1 ovarian was 105%; with OVCAR-3 ovarian, 101%; in the test on HS 578T breast, 95.3%; in the test with NCI/ADR-RES ovarian, 95.1%; in the test on BT-549 breast, 101%; with MDA-MB-435 melanoma it was 99.7%. Moreover, the growth was 96.2% in the test with SW-620 colon, 99.9% in the test on HCT-116 colon, 104% with HCC-2998 colon and 102% in the test on KM12 colon.
As to `COc1ccc(-c2nc(SCCC(C)C)nc(N/N=C(/C)c3ccc(N)cc3)c2C#N)cc1`, the growth in the test on SR leukemia was 90.2%; with RPMI-8226 leukemia, 93.3%; in the test with OVCAR-8 ovarian, 92.7%; in the test with OVCAR-5 ovarian, 93.7%; with OVCAR-4 ovarian, 101%; in the test with SK-OV-3 ovarian it was 89%. Further, the growth in the test on IGROV1 ovarian is 79%; in the test with OVCAR-3 ovarian it was 99.2%; in the test on HS 578T breast, 92.4%; in the test on NCI/ADR-RES ovarian, 93.6%; with BT-549 breast, 96.7%; with MDA-MB-435 melanoma it was 104%. In addition, the growth was 95.2% in the test with SW-620 colon; 86.1% in the test with MCF7 breast; 94.3% with HCT-116 colon; 97.4% in the test with HCC-2998 colon; 92.1% in the test on KM12 colon.
For `COc1ccc(C2CC(=O)Oc3c(OC)c4c(c(OC)c32)OCO4)cc1` (centres undefined), the growth with SR leukemia is 61.8%; in the test with RPMI-8226 leukemia, 89.4%; in the test with OVCAR-8 ovarian, 98.2%; in the test on OVCAR-5 ovarian, 92.2%; in the test on OVCAR-4 ovarian, 106%; with SK-OV-3 ovarian, 92%. Moreover, the growth is 92.7% in the test on IGROV1 ovarian; 109% in the test on OVCAR-3 ovarian; 93.7% in the test on HS 578T breast; 92.4% in the test on NCI/ADR-RES ovarian; 103% in the test with T-47D breast; 56.8% in the test on MDA-MB-435 melanoma. Moreover, the growth was 89.7% in the test with SW-620 colon, 96.9% in the test with HCT-116 colon, 97% in the test with HCC-2998 colon and 88.1% in the test on KM12 colon.
With `O=C1c2c(c3c4cccnc4[nH]c3c3ccc4ccccc4c23)C(=O)N1O`, the growth in the test with SR leukemia is 17.8%; in the test with RPMI-8226 leukemia, 16%; in the test with OVCAR-8 ovarian, 46%; with OVCAR-5 ovarian it was 110%; with OVCAR-4 ovarian it was 53.8%; in the test with SK-OV-3 ovarian, 75.5%. Moreover, the growth in the test on IGROV1 ovarian was 38%; in the test on OVCAR-3 ovarian, 14.4%; with HS 578T breast, 70.9%; in the test on NCI/ADR-RES ovarian it was 94.3%; in the test on BT-549 breast it was 45%; with MDA-MB-435 melanoma, 47.9%. In addition, the growth in the test with SW-620 colon was 21.2%; with MCF7 breast, 20.8%; with HCT-116 colon, 26.5%; in the test on HCC-2998 colon, 77.2%; in the test with KM12 colon, 50.2%.
As to `O=c1c(/C=C/c2c(O)ccc3ccccc23)nnc2sc(-c3cccc([N+](=O)[O-])c3)nn12`, the growth in the test on SR leukemia was 28.3%; with RPMI-8226 leukemia, 57.3%; with OVCAR-8 ovarian, 22.4%; in the test on OVCAR-5 ovarian it was 82.1%; in the test with OVCAR-4 ovarian, 25.5%; in the test on SK-OV-3 ovarian, 46%. In addition, the growth in the test on IGROV1 ovarian is 43.1%; with OVCAR-3 ovarian, 15.2%; in the test with HS 578T breast it was 68.3%; in the test with NCI/ADR-RES ovarian it was 29.4%; in the test on T-47D breast it was 33.6%; in the test with MDA-MB-435 melanoma, 47.5%. Further, the growth with SW-620 colon is 32.5%; in the test on MCF7 breast it was 27.4%; with HCT-116 colon, 10.5%; in the test on HCC-2998 colon it was 60.9%; in the test with KM12 colon, 37.2%.
For `Nc1ncc(-c2ccc3ncnc(N4CCc5cc(F)c(Cl)cc54)c3c2)cc1C(F)(F)F`, the growth was -8.86% (active) with SR leukemia; 16.4% in the test on RPMI-8226 leukemia; 33.1% in the test with OVCAR-8 ovarian; 20.8% in the test with OVCAR-5 ovarian; 33.4% in the test on OVCAR-4 ovarian; 31.9% in the test with SK-OV-3 ovarian. Further, the growth in the test with IGROV1 ovarian was -42.6% (active); in the test with OVCAR-3 ovarian, 31.7%; in the test on HS 578T breast, -4.39% (active); in the test on NCI/ADR-RES ovarian, 19.5%; in the test with BT-549 breast it was 14.8%; in the test with MDA-MB-435 melanoma it was 0.606% (active). For the same compound, the growth in the test on SW-620 colon was 38.2%; with MCF7 breast, 8.11% (active); in the test with HCT-116 colon it was 21.3%; with HCC-2998 colon, 36.2%; in the test with KM12 colon, 40.2%.
With `Cc1ccc(-c2nn(CC(=O)N3CCOCC3)c(N)c2C#N)cc1`, the growth with SR leukemia was 99%; in the test on RPMI-8226 leukemia, 108%; in the test with OVCAR-8 ovarian, 99.8%; in the test with OVCAR-5 ovarian, 105%; in the test with OVCAR-4 ovarian, 91.8%; in the test with SK-OV-3 ovarian, 109%. For the same compound, the growth was 106% with IGROV1 ovarian; 113% in the test with OVCAR-3 ovarian; 93.1% with HS 578T breast; 108% with NCI/ADR-RES ovarian; 105% in the test on T-47D breast; 99.2% in the test with MDA-MB-435 melanoma. Also, the growth in the test with SW-620 colon was 104%; with HCT-116 colon it was 101%; in the test with HCC-2998 colon, 102%; with KM12 colon, 108%.
As for `CN1CCN(CC(=O)N(C)c2ccc(N=C(c3ccccc3)c3c(O)[nH]c4ccc([N+](=O)[O-])cc34)cc2)CC1`, the growth is 19.4% in the test on SR leukemia; 82.7% in the test with RPMI-8226 leukemia; 79.6% in the test with OVCAR-8 ovarian; 122% in the test on OVCAR-5 ovarian; 57.7% in the test with OVCAR-4 ovarian; 14.4% in the test on SK-OV-3 ovarian. Also, the growth was 49.3% in the test on IGROV1 ovarian; 73.6% with OVCAR-3 ovarian; 18.2% in the test on HS 578T breast; 90.8% in the test with NCI/ADR-RES ovarian; 64.4% in the test on BT-549 breast; 23.5% with MDA-MB-435 melanoma. Further, the growth is 48.4% in the test with SW-620 colon, 24% with HCT-116 colon, 78.7% in the test on HCC-2998 colon and 13.1% in the test on KM12 colon.
